Compound activity from PubChem.
In the library only some 0.51% were active in any assay of this set; here they are far more common.
FMDV antiviral: shows antiviral activity against foot and mouth disease virus; FMDV antiviral cell assay, firefly luciferase signal; 120,000 compounds, 0.23% hits; Potency, µM (series often up to 57.5 µM), inactives show top-dose activity change, negative = inhibition, hits mostly inhibitors; note: nearly all actives have a fitted effect of over 60% in size
FMDV RLuc: FMDV antiviral activity by Renilla signal; FMDV replicon cells, Renilla luciferase signal; Potency, µM (doses to about 57.5 µM), for inactives: at the top dose activity change, negative = inhibition, most hits filed as inhibitors; 120,000 compounds, 0.32% hits; AID 1745857; note: nearly all actives have a fitted effect of over 55% in size
Starred values were filed as active, the others as inactive; [ ] = remark or other dose. Calls come from the whole dose curve. % is set by controls: 0 for no effect and ±100 for the full control effect; potency is the fitted concentration of half-maximal effect.

Cc1noc(Cn2c(=O)c3cc4c(cc3n(CC(=O)Nc3ccccc3Br)c2=O)OCO4)n1 was read as FMDV antiviral -7% and FMDV RLuc -8%.
CCCNc1ncnc2onc(C)c12 was read as FMDV antiviral 11% and FMDV RLuc -5%.
CC(NC(=O)c1ccnc(Cl)c1)C1CC1 (stereo unspecified) was read as FMDV antiviral 13% and FMDV RLuc 10%.
`Nc1nccnc1C(=O)NCc1cccnc1` gave FMDV antiviral -7% and FMDV RLuc -16%[1.06 µM].
CCOc1cc(OCC)cc(C(=O)Nc2ccc(N3CCN(C(=O)c4ccccc4C)CC3)cc2)c1 was read as FMDV antiviral -7% and FMDV RLuc -7%.
Screening CCN(CC)c1ccc(Nc2nc(N3CCOCC3)c3ccccc3n2)cc1 returned FMDV antiviral inconclusive and FMDV RLuc 20µM*.
CCc1nn2c(=O)cc(CNc3ccc4c(c3)OCCCO4)nc2s1 was read as FMDV antiviral 4.5µM* and FMDV RLuc 3%.
For COc1ccc2c(C)c(CCC(=O)N(C)Cc3cccc(OC)c3OC)c(=O)oc2c1 the results were FMDV antiviral -2% and FMDV RLuc 35%.
Screening CCOC(=O)c1c(NC(=O)C(C)Sc2cn(CCNC(=O)c3ccc(OCC)cc3)c3ccccc23)sc2c1CCC2 (stereo unspecified) returned FMDV antiviral -3% and FMDV RLuc -4%.
For FC(F)(F)c1cn2cc(Cl)ccc2n1 the results were FMDV antiviral 20% and FMDV RLuc 6%.
CN(C(=O)CSc1nnc(-c2ccccc2)n1C)C1CCS(=O)(=O)C1 (stereo unspecified) was read as FMDV antiviral -6% and FMDV RLuc -14%.
Screening NC(=S)N/N=C/c1cccnc1 returned FMDV antiviral -16%[11.5 µM] and FMDV RLuc -9%.
`O=C(Nc1cccc(Br)c1)Nc1ccc2c(c1)N(C(=O)c1ccccc1)CC2` gave FMDV antiviral inconclusive and FMDV RLuc 14µM*.
For COc1ccc(F)c(CNCCc2c(C)[nH]c3ccc(OC)cc23)c1 the results were FMDV antiviral -14% and FMDV RLuc 8%.
Cc1ccccc1C(=O)N1CCN(c2ccc(NC(=O)c3ccc4c(c3)OCCO4)cc2)CC1 was read as FMDV antiviral inconclusive and FMDV RLuc 16µM*.
`CCOc1cc(Br)c(/C=C2/NC(=O)NC2=O)cc1OC` gave FMDV antiviral 2.8µM* and FMDV RLuc inconclusive.
Screening C=C(C)COc1ccc2c(C)c(CCC(=O)NCc3ccc(S(N)(=O)=O)cc3)c(=O)oc2c1 returned FMDV antiviral 4.5µM* and FMDV RLuc 7.1µM*.
Screening O=C(Nc1ccc2c(c1)OCCCO2)c1ccc(SCc2cscn2)cc1 returned FMDV antiviral -10% and FMDV RLuc inconclusive.
For Cc1c2cnn(-c3ccccc3)c(=O)c2c(C)n1CC(=O)NCc1ccccc1 the results were FMDV antiviral -5% and FMDV RLuc -9%.
CCOC(=O)C1CCN(C(=O)C(C)OC(=O)c2n[nH]c(=O)c3ccccc23)CC1 (stereo unspecified) was read as FMDV antiviral -4% and FMDV RLuc 0%.
CCCCS(=O)(=O)c1oc(-c2ccc(F)cc2)nc1S(=O)(=O)c1ccccc1 was read as FMDV antiviral 28µM* and FMDV RLuc 6%.
Screening C=CCOc1ccc(/C=C(\C)[N+](=O)[O-])cc1OC returned FMDV antiviral inconclusive and FMDV RLuc 32µM*.
`Cc1ccc(CNS(=O)(=O)c2ccc(-c3cnc(C4CC4)o3)cc2)cc1` gave FMDV antiviral -18% and FMDV RLuc 18%.
Screening COc1ccc(NC(=O)c2sc3nc4c(cc3c2N)N2CCC4CC2)cc1OC returned FMDV antiviral 23% and FMDV RLuc inconclusive.
Screening CC(Oc1ccccc1)C(=O)OCC(=O)NC(=O)NC1CCCCC1 (stereo unspecified) returned FMDV antiviral 10% and FMDV RLuc -2%.
CC(C)c1ccc(NC(=O)c2ccc3c(c2)CCCN3S(C)(=O)=O)cc1 was read as FMDV antiviral inconclusive and FMDV RLuc 8.9µM*.
Screening Cc1[nH]c(SCC(=O)Nc2cccc(S(=O)(=O)N3CCCC3)c2)nc1Cc1ccccc1 returned FMDV antiviral 14µM* and FMDV RLuc -16%.
For Cn1c(Oc2ccc(F)cc2)nc2c1c(=O)n(Cc1ccccc1Cl)c(=O)n2C the results were FMDV antiviral -19% and FMDV RLuc -15%.
Screening COC(=O)c1cccc(NC(=O)c2ccc3c(c2)CC(c2ccc(F)cc2)OC3=O)c1 (stereo unspecified) returned FMDV antiviral 0% and FMDV RLuc -7%.
For CCN1CCN(c2cc(-c3ccc(F)cc3)c3c(n2)CCCCCC3)CC1 the results were FMDV antiviral inconclusive and FMDV RLuc 11µM*.
For Cc1cc(C)c(S(=O)(=O)N(C)C(=O)c2cc3c(s2)CCCCCC3)c(C)c1 the results were FMDV antiviral 6% and FMDV RLuc 25%.
`CCCCCn1nc(C(=O)Nc2nc3ccccc3[nH]2)c2ccccc2c1=O` gave FMDV antiviral 14% and FMDV RLuc 5%.
Screening Cc1ccc(NC(=O)N2CCN(c3cc(-c4noc(C)n4)ccc3C)CC2)c(C)c1 returned FMDV antiviral 11% and FMDV RLuc -4%.
Screening N#Cc1ccccc1CON=C1CCC2(CC1)OCCO2 returned FMDV antiviral 193% and FMDV RLuc 16%.
For Cn1c(=O)c2c(nc(Br)n2CC(=O)c2ccc(F)cc2)n(C)c1=O the results were FMDV antiviral 9% and FMDV RLuc -8%.
Screening Cc1oc(-c2nc(C#N)c(NCc3cccnc3)o2)cc1S(=O)(=O)N1CCCCC1 returned FMDV antiviral -7% and FMDV RLuc 35%.
O=C(COC(=O)c1ccccc1-c1ccc(C(F)(F)F)cc1)c1cccc([N+](=O)[O-])c1 was read as FMDV antiviral 10µM* and FMDV RLuc 8.9µM*.
`Cc1ccccc1CNc1ncnc2ccccc12` gave FMDV antiviral 11µM* and FMDV RLuc inconclusive.
O=C(CSc1cnc2ccccc2n1)c1ccc2c(c1)OCCO2 was read as FMDV antiviral 13% and FMDV RLuc 0%.
O=C1N(Cc2cccc(F)c2)CCCN1c1cccc(C(=O)N2CCc3ccccc32)c1 was read as FMDV antiviral inconclusive and FMDV RLuc -26%.
CCOC(=O)CS(=O)(=O)c1nc(-c2ccc(F)cc2)cc(C(F)(F)F)n1 was read as FMDV antiviral inconclusive and FMDV RLuc 28µM*.
`CC(=O)OC1CCC2(/C=N/O)[C@H]3CCC4(C)C(C5=CC(=O)OC5)CCC4(O)[C@@H]3CCC2(O)C1` (stereo partly specified) gave FMDV antiviral 0.79µM* and FMDV RLuc 1µM*.
Cc1nc(N2CCC(C(=O)Nc3cccc(Br)c3)CC2)c2c(C)c(C)oc2n1 was read as FMDV antiviral 18µM* and FMDV RLuc inconclusive.
For COc1cccc(Nc2nc(-c3ccccc3)cs2)c1 the results were FMDV antiviral 229% and FMDV RLuc 0%.
For NC(=O)c1ccc([N+](=O)[O-])cc1Cl the results were FMDV antiviral -9% and FMDV RLuc -8%.
For COCCN(Cc1ccccc1)C(=O)c1cc2ccccc2oc1=O the results were FMDV antiviral -1% and FMDV RLuc 51%.
COc1ccc(-c2nc(SCc3cc(=O)c4cc(C)ccc4[nH]3)n[nH]2)cc1 was read as FMDV antiviral -16% and FMDV RLuc inconclusive.
Screening CNC(=O)c1ccc2c(c1)NC(=O)CCS2 returned FMDV antiviral 9% and FMDV RLuc -1%[1.06 µM].
